Only some compounds are listed: those with a hit (about 3.7% of all), similar ones and a draw of the others.
RGS4 inh = blocks human RGS4-accelerated GTP hydrolysis. P49798. Transcreener GDP fluorescence polarization, RGS4-accelerated GTP hydrolysis. Potency, µM (highest dose often 114 µM), for inactives: top-dose activity change, negative = inhibition, most hits filed as inhibitors. 0.039% of 390,000 active; also: potency is read from the fitted curve at half-maximal effect; % is scaled to controls: 0 for no effect and ±100 for the full control effect; nearly all actives have a fitted effect of over 75% in size
Target sequence (P49798 whole entry, looked up): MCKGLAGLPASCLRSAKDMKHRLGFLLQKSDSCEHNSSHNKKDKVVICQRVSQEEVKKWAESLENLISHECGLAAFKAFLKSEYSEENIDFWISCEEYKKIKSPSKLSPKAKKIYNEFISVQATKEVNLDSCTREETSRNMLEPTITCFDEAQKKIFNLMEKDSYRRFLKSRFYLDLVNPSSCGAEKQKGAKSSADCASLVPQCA
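MLSMR compounds (23 nl, pin-transferred) preincubated 10 min at room temperature with a 500nM (2x) first reagent, then RGS4 at 900nM (2x) plus Transcreener GDP mix added; fluorescence polarization (620/688 nm) read before and after 90 min at 30 °C.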
B2AR arrestin = beta2AR (human) beta-arrestin recruitment activity. beta-arrestin recruitment to beta2AR, cell-based reporter. AID 492947. Potency, µM (highest dose often 46.1 µM), without a hit: at the top dose activation, actives largely listed as activators. 0.02% of 330,000 active. P07550;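 also: potency is read from the fitted curve at half-maximal effect; 0% = DMSO controls and full agonism = EC100 isoproterenol or metaproterenol; nearly all actives have a fitted effect of over 65% in size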
Target sequence (P07550 whole entry, looked up): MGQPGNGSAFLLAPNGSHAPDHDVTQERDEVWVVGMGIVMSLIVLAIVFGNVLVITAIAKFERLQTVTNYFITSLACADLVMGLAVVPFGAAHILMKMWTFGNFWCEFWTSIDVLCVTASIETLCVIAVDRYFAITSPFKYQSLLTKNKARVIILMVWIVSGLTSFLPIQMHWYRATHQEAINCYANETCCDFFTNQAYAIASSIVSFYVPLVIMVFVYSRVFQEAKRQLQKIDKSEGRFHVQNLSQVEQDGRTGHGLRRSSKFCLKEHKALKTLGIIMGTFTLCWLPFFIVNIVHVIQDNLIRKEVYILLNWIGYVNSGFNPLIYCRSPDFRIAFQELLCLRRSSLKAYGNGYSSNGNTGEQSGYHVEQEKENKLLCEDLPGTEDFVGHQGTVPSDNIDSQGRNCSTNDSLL
DRD3 antagonist = blocks the human D3 dopamine receptor | P35462 | D3R cells, DiscoveRx beta-arrestin luminescence, antagonist mode; active compounds read low | 2.5% of 360,000 active | max response, negative = inhibition, %; in the data active = max response below about -50%; inconclusive = no clear call, values can overlap the other calls; also: % is scaled to controls: 0 for no effect and ±100 for the full control effect
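Cells expressing the human receptor were seeded at 1500 cells/well, incubated overnight at 37 degrees C in 5% CO2, then exposed to library compounds with dopamine controls for 90 minutes at 37 degrees C before luminescent detection.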
DRD3 agonist = D3 dopamine receptor (human) agonism; max activation, %; D3R DiscoveRx beta-arrestin cells, luminescence, 90 min; 0.58% of 410,000 active; AID 652048; in the data active = max activation above about 30%; also: 0% is about no effect
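Agonist mode: compounds and dopamine controls were applied to plated cells for 90 min at 37 degrees C after an overnight attachment at 1500 cells/well. Luminescent read-out followed 30 - 60 minutes at room temperature with DiscoveRx detection reagent.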
BRCA1 expr act = increases BRCA1 expression; MCF7-BRCA1-FFLuc reporter, luminescence, 48 h; response scale: scaled: vehicle 0%, 10 µM genistein 100%; Potency, µM (doses to about 46.1 µM), for the others: top-dose activation, usual class: activators; 1.1% of 380,000 active; also: potency is read from the fitted curve at half-maximal effect; nearly all actives have a fitted effect of over 80% in size
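Activators of BRCA1 expression were detected as increased firefly luciferase luminescence in engineered MCF7 cells after 48 h compound incubation. Signals were scaled to genistein 10 microM as full activation.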
PTHR1 ag = agonists of human PTHR1 parathyroid hormone receptor; Q03431; HEK293 GP2 PTHR1 cells, GloSensor cAMP luminescence, 1 h; Potency, µM (doses to about 115 µM), for the others: at the highest dose activation, most hits filed as activators; 0.075% of 410,000 active; also: potency is read from the fitted curve at half-maximal effect; nearly all actives have a fitted effect of over 55% in size
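HEK-293-derived GP2 cells expressing PTHR1 and a GloSensor cAMP reporter, 3,000/well, plated overnight, given luciferin plus IBMX (each 0.5 mM as added) for 1 h at 37 °C, then compound for 1 h at 37 °C. Luminescence was read after 15 min at room temperature.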
The depositor's hits bear a star; i = inactive; ? = inconclusive; . = no result given; [ ] = another dose, or the depositor's remark. Unless noted, calls follow the shape of the dose curve; as a rule, active = well fitted curve in the direction sought with a large enough effect; inconclusive = small, poorly fitted or top-dose-only effect, or another doubt; inactive = no such curve, though single readings can be large; an effect the other way counts as inactive or inconclusive.

SMILES	RGS4 inh	B2AR arrestin	DRD3 antagonist	DRD3 agonist	BRCA1 expr act	PTHR1 ag
COc1ccc(-c2cc(C(=O)Nc3cccc(Cl)c3)no2)cc1	23%	-1%	12	-4	3.2µM*	i
Cc1cccc(NC(=S)N2CCN(S(=O)(=O)c3ccc(F)cc3)CC2)c1	-4%	0%	-1	1	2%	-12%
Cc1ccc(S(=O)(=O)NC(=O)N[C@@H](C)Cc2ccccc2)cc1	.	.	.	6	.	.
O=S(=O)(c1ccc(NC(=S)N/N=C/c2c3ccccc3cc3ccccc23)cc1)N1CCOCC1	-27%	0%	-23	1	-46%	-11%
COc1cccc2sc3ccc(C#Cc4ccc(N)cc4)cc3c(=O)c12	-3%	-1%	35	26	?	-40%
Cc1ccc(Cl)cc1NC(=O)NCCN1CCCCC1	9%	5%	-67*	-13	-5%	-23%
COc1cccc(CNc2ccc(N3CCC(C)CC3)cc2)c1OC	?	3%	-64*	-27	6%	i
CS(=O)(=O)c1nc(-c2ccccc2)cc(C(F)(F)F)n1	?	0%	-120*	-19	-92%	-31%
O=C(N/N=C/c1cccc2cccnc12)c1ccccc1O	-2%	-1%	-53*	-15	-66%	i
COC(=O)C(CCSC)Nc1ncnc2onc(-c3ccc(F)cc3)c12 (stereo not drawn)	5%	.	.	-2	.	-24%
COc1ccc(N2C(=O)c3ccccc3NC2(C)C)cc1	13%	0%	6	-5	10µM*	-14%
N#C/C(=C/c1ccc(F)cc1)C(N)=S	-53%	0%	-8	-2	24%	-4%
O=C(C1CCN(S(=O)(=O)c2cccc3cccnc23)CC1)N1CCn2c1nc1ccccc12	-12%	0%	-184*	-40	-4%	i
O=C(NCCc1ccccc1)c1c[nH]c2c(F)cccc2c1=O	-27%	4%	-50*	-4	23%	-33%
CC(CCc1ccccc1)NCc1ccncc1 (stereo not drawn)	-18%	-1%	13	78*	-28%	-17%
Cc1ccc(N(CC(=O)Nc2c(C)cccc2C)S(C)(=O)=O)cc1	-16%	-1%	-16	-7	-3%	i
Cc1c(N=C2C=CC(=O)c3ccccc32)c(=O)n(-c2ccccc2)n1C	-12%	0%	-55*	-11	-94%	-77%
Cc1ccc(Nc2cc(-n3cccn3)ncn2)c(C)c1	-10%	1%	-16	9	3.2µM*	-18%
CS(=O)(=O)N(CC(=O)N1CCOCC1)c1ccccc1	8%	-1%	12	0	5%	i
CCOC(=O)C1(CC2CCCCO2)CCN(Cc2cn[nH]c2-c2cccc(F)c2)CC1 (stereo not drawn)	18%	-1%	0	-7	-12%	-8%
COc1ccc(NC(=O)CN2C(=O)NC(C)(c3ccccc3)C2=O)cc1Cl (stereo not drawn)	-11%	0%	4	2	11%	i
COc1cccc2cc(C(=O)OCC(=O)NC3CCCC(C)C3C)c(=O)oc12 (stereo not drawn)	-3%	-1%	-9	82*	8%	i
c1cnc2c(c1)ccc1cccnc12	?	?	-76*	-14	-68%	-15%
O=C(c1ccccc1)c1ccc2c(c1)OCCCO2	5%	-1%	-1	17	1.4µM*	-15%
COc1ccc(CNC(=O)c2c(C)oc3c2C(=O)c2ccccc2C3=O)cc1	-9%	0%	-72*	-7	-87%	-22%
SMILES	RGS4 inh	B2AR arrestin	DRD3 antagonist	DRD3 agonist	BRCA1 expr act	PTHR1 ag
CCOC(=O)C1(Cc2cccc(OC)c2)CCCN(C(=O)CCN2CCCO2)C1 (stereo not drawn)	-25%	3%	-6	-15	4µM*	-18%
Cc1oc(-c2cccs2)nc1CN1CC[C@@](O)(c2ccccc2)[C@H]2CCCC[C@@H]21	-7%	0%	?	-12	-16%	i
Oc1ccc(Cl)cc1CNC1CCCCC1	5%	.	-24	-25	-6%	i
Cc1occc1C(=O)N/N=C/c1sc(N2CCOCC2)nc1-c1ccccc1	-22%	0%	-54*	5	-20%	?
C=CCCC1CN(CCCC)S(=O)(=O)c2c(F)cccc2O1 (stereo not drawn)	?	.	23	35*	-7%	-24%
CC[C@H]1OC(=O)[C@H](C)C(=O)[C@H](C)[C@@H](O[C@@H]2O[C@H](C)C[C@H](N(C)C)[C@H]2O)[C@](C)(OC)C[C@@H](C)C(=O)[C@H](C)[C@H]2N(CCCCn3cnc(-c4cccnc4)c3)C(=O)O[C@]12C	.	.	.	-5	.	.
Cc1cc(C)nc(NC(=O)c2ccc([N+](=O)[O-])c(C)c2)n1	21%	0%	10	2	0%	i
C(=N\c1nc2ccccc2[nH]1)/c1cccs1	-1%	-1%	-57*	-2	0%	i
N#CC1=C2N=C(N)c3ccccc3N2C2=C(C(=O)CCC2)C1c1ccccc1F (stereo not drawn)	14%	-1%	8	4	-39%	-24%
CC(=O)Nc1cccc(NC(=O)c2cc3ccccc3o2)c1	-11%	0%	30	4	8.9µM*	-2%
COc1cc(/C=N/n2c(-c3cc(C)[nH]n3)n[nH]c2=S)ccc1O	-16%	0%	?	10	-25%	i
CCCCCC(C)n1[nH]c(=O)cc1N (stereo not drawn)	-13%	0%	-109*	4	5%	-22%[57.5 µM]
CCC(=O)Oc1ccc2c(c1)CC[C@@H]1[C@@H]2CC[C@]2(C)[C@@H](OC(=O)CC)CC[C@@H]12	.	.	.	6	.	.
CCOC(=O)c1c(-c2ccc(C)cc2)csc1NC(=O)c1cccc(N2C(=O)CCC2=O)c1	9%	0%	7	5	-6%	-1%
COc1ccc(Cl)cc1NC(=O)N1CCN(C2CCCCC2)CC1	-30%	0%	-57*	-44	-7%	29%
CCOc1ccc(S(=O)(=O)N(CC(=O)NC2CCCC2)c2ccc(F)cc2)cc1	-48%	.	-52*	8	-30%	-6%
Cc1cc(N2C3CCC2CC(O)(c2ccc(F)cc2)C3)nc(-c2ccccc2)n1 (stereo not drawn)	9%	0%	-60*	-23	-66%	i
O=C1CC(c2ccccc2C(F)(F)F)c2c(c3ccccc3[nH]c2=O)O1 (stereo not drawn)	-1%	.	.	5	12%	-7%
CC(C)c1nc2c(s1)CCc1onc(-c3ccc(Cl)cc3)c1-2	6%	0%	41	32*	-4%	-15%
COc1ccc(C(=O)CCN2CCN(c3ccccc3F)CC2)cc1	12%[11.4 µM]	0%	-99*	-10	-35%	i
COc1ccc(C2=C(C)C(=O)N(Cc3ccc(C(=O)Nc4ccc(F)cc4C)cc3)S2(=O)=O)cc1	-4%	.	.	-14	.	-51%
OC(CNC1CCCC1)COc1ccccc1Br (stereo not drawn)	21%	0%	-19	-7	-2%	-20%
O=C(c1nc2ccccn2c1CNCCn1ccc2ccccc21)N1CCOCC1	14%	-1%	-9	-1	-10%	-7%
CN1CCN(c2ccc(NC(=S)NC(=O)/C=C/c3ccco3)cc2)CC1	-17%	0%	-21	-2	4.5µM*	i
